Assay outcomes from PubChem BioAssay.
Hits are enriched below; roughly 11% of the tested compounds scored in any of these assays.
JMJD2A Tudor: qHTS Assay for Inhibitors of JMJD2A-Tudor Domain; Lysine-specific demethylase 4A (Homo sapiens), O75164; AlphaScreen JMJD2A-Tudor / H3K4me3 peptide binding; Potency, µM (top dose mostly 114 µM), for inactives: top-dose activity change, negative = inhibition, most hits filed as inhibitors; 390,000 tested, 4.4% active; AID 504339, 2011; also: potency is read from the fitted curve at half-maximal effect; % is scaled to controls: 0 for no effect and ±100 for the full control effect; nearly all actives have a fitted effect of over 50% in size
HP1b binding inh: HTS for Inhibitors of HP1-beta Chromodomain Interactions with Methylated Histone Tails; AlphaScreen HP1-beta / biotin-H3K9me3 peptide binding; Chromobox protein homolog 1 (Homo sapiens), P83916; Potency, µM (series often up to 114 µM), without a hit: top-dose activity change, negative = inhibition, actives largely listed as inhibitors; 390,000 tested, 0.56% active; also: potency is read from the fitted curve at half-maximal effect; nearly all actives have a fitted effect of over 70% in size
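HP1-beta protein (50 nM final) preincubated 30 min at room temperature with biotinylated H3(1-18)K9me3 peptide (50 nM) in PBS pH 7.4, 0.01% Tween-20, then compound added for 30 min. AlphaScreen streptavidin donor/nickel chelate acceptor beads (10 ug/mL final), 30 min dark, luminescence read.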
PI5P4K alpha inh: qHTS for Inhibitors of phosphatidylinositol 5-phosphate 4-kinase (PI5P4K). Phosphatidylinositol 5-phosphate 4-kinase type-2 alpha (Homo sapiens), P48426. PI5P4Kalpha enzyme, ADP-Glo luminescence, 60 min; hits give low values. max response, %. 330,000 tested, 1.2% active. AID 652105, 2013; active = max response of -50% or lower; inconclusive = between -30% and -50%; inactive = -30% or higher; also: value at the top dose of about 77 µM; % is scaled to controls: 0 for no effect and ±100 for the full control effect
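ADP-Glo luminescence end-point after a 60 min room-temperature kinase reaction. PI5P4Kalpha and substrate in HEPES pH 7.4 buffer with EGTA, 0.1% CHAPS and 5% DMSO; ATP at 5 microM final.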
G9a inh: qHTS Assay for Inhibitors of Histone Lysine Methyltransferase G9a; G9a H3K9 monomethylation, AlphaScreen, 2 h; Potency, µM (series often up to 102 µM), for inactives: at the highest dose activity, negative = inhibition, usual class: inhibitors; 350,000 tested, 8.8% active; Histone-lysine N-methyltransferase EHMT2 (Homo sapiens), Q96KQ7; AID 504332, 2011; also: potency is read from the fitted curve at half-maximal effect; % is scaled to controls: 0 for no effect and ±100 for the full control effect; nearly all actives have a fitted effect of over 75% in size
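Enzyme 20 nM + cpd, 15 min RT; add b-H3K9 pep 500 nM / SAM 20 uM; 2 h RT; anti-H3K9me1 Ab 0.5 ug/mL + SA donor / anti-rabbit acceptor beads 20 ug/mL each, 10 min; AlphaScreen read.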
L3MBTL1 block: qHTS Assay for the Inhibitors of L3MBTL1 | 230,000 tested, 0.66% active | AlphaScreen L3MBTL1–H3K9me1 peptide binding | Lethal(3)malignant brain tumor-like protein 1 (Homo sapiens), Q9Y468 | Potency, µM (titrated, usually from 57.1 µM), inactives show top-dose activity, negative = inhibition, hits mostly inhibitors | AID 485360, 2010; also: potency is read from the fitted curve at half-maximal effect; % is scaled to controls: 0 for no effect and ±100 for the full control effect; nearly all actives have a fitted effect of over 60% in size
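First, the protein-peptide complex forms for 30 min at room temperature (L3MBTL1 50 nM, biotinylated H3K9me1 peptide 75 nM). Next, compounds are pin-transferred and incubated 30 min. Finally, AlphaScreen beads are added and read after 30 min.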
BAZ2B block: qHTS Assay for Inhibitors of BAZ2B; Bromodomain adjacent to zinc finger domain protein 2B (Homo sapiens), Q9UIF8; AlphaScreen BAZ2B-H3K14Ac peptide displacement; Potency, µM (series often up to 114 µM), for inactives: at the top dose activity change, negative = inhibition, most hits filed as inhibitors; 360,000 tested, 4.4% active; AID 504333, 2011; also: potency is read from the fitted curve at half-maximal effect; % is scaled to controls: 0 for no effect and ±100 for the full control effect; nearly all actives have a fitted effect of over 60% in size
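BAZ2B (50 nM) with biotin-H3(5-23)K14Ac peptide (50 nM) in PBS pH 7.4, 0.01% Tween-20, preformed 30 min, then compound 30 min at room temperature; top concentration 110uM. AlphaScreen streptavidin donor/nickel chelate acceptor beads (10 ug/mL final), 20 min dark, signal read.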
The depositor's hits bear a star; ? = inconclusive; . = no result given; [ ] = another dose, or the depositor's remark. Unless noted, calls follow the shape of the dose curve; as a rule, active = well fitted inhibition curve with a large enough effect; inconclusive = small, poorly fitted or top-dose-only effect; inactive = no such curve, though single readings can be large or run the other way.

SMILES	JMJD2A Tudor	HP1b binding inh	PI5P4K alpha inh	G9a inh	L3MBTL1 block	BAZ2B block
COCCCn1c(-c2ccccc2Cl)n[nH]c1=S	7.9µM*	22%	-3	2.2µM*	.	-1%
Cc1cc(C)nc(SCC(=O)NC2=NC(=O)C(C)S2)n1 (centres undefined)	?	-5%	.	18µM*	7%	11%
CSCCC(C(=O)O)N1C(=O)c2ccc(C(=O)O)cc2C1=O (centres undefined)	79µM*	21%	4	25µM*	-4%	-10%
O=C(Nc1cccc(Cl)c1)C1CCCN(c2nn3cc(-c4ccc(F)cc4)nc3s2)C1 (centres undefined)	-19%	1%	.	?	.	5%
Cc1ccc(CNC(=O)Cn2cc(C(=O)c3ccc(Cl)cc3)c(=O)c3ccc(C)nc32)cc1	-7%	34%	.	-23%[59 µM]	.	10%[57.1 µM]
COc1ccc(-n2cc(C(=O)NCc3ccccc3Cl)c3ccccc3c2=O)cc1	-7%	45%	.	-1%[59 µM]	.	5%
COc1cccc(/C=N/Nc2ccnc(=O)[nH]2)c1O	?	47%	-20	15%	.	50µM*
COc1ccc(C(C(=O)NC(C)(C)C)n2c(=O)c(-c3ccco3)nc3ccccc32)cc1 (centres undefined)	.	.	-25	.	.	.
COc1ccc(NC(=O)c2ccccc2F)cc1Cl	-9%	32%	3	20%	.	56µM*
COc1ccccc1Nc1nc(-c2ccccc2)c(CC(=O)O)s1	-14%	24%	.	?	.	-25%
O=C(O)CCc1ccc(-c2ccc(Cl)cc2)n1Cc1ccco1	?	6%	.	?	.	50µM*
COc1ccc(NC(=O)CSc2nncn3c2cc2occc23)c(OC)c1	-12%	12%	.	-22%[59 µM]	.	-34%
CC(C)(O)C#Cc1ccc(C(=O)N2CCCC(CNS(=O)(=O)c3cccs3)C2)o1 (centres undefined)	-13%	28%	-1	28µM*	.	-19%
CN(C)c1ccc(NC(=O)/C=C/c2c(Cl)cccc2Cl)cc1	-34%	?	-1	1.8µM*	-3%	?
CCN(CC(=O)Nc1ccc(OC)cc1)C(=O)c1ccc2ccccc2c1	-9%	15%	-8	.	0%	.
Cc1cc[n+](-c2nc3ccccc3nc2C(=C=[N-])C#N)cc1	-12%	20%	-21	50µM*	-7%	-6%
CCC(C)n1c(=N)c(C(=O)NC2CCCCC2)cc2c(=O)n3cc(C)ccc3nc21 (centres undefined)	1%	21%	.	-47%[59 µM]	.	3%
COc1ccc2c(c1)C(C)=CC(C)(C)N2C(=O)CN1C(=O)CCC1=O	8%	20%	-3	16%[59 µM]	5%	10%
CC1=C(C(=O)Nc2cccc(Cl)c2C)C2(CCCCCC2)OC1=O	-9%	24%	.	1%[59 µM]	.	-10%
CCOC(=O)Cc1csc(N/N=C\c2cccc(Br)c2)n1	28µM*	8%	-22	-27%[0.0925 µM]	-6%	-3%
COc1ccc2c(c1OC)C(=O)OC2Nc1nc(-c2cc3ccccc3oc2=O)cs1 (centres undefined)	5%	37%	-21	?	14%	17%
O=C(N/N=C(\Cc1ncc[nH]1)c1ccccc1)c1cccnc1	50µM*	24%	2	-11%	.	14µM*
COCC(=O)N1CCC[C@@]2(CCN(c3ccccn3)C2)C1	.	.	.	11%[12.7 µM]	.	.
Cc1ccc(Cc2c(C)[nH]c(=S)[nH]c2=O)cc1	?	45%	-8	45µM*	.	7%
Cc1nnc(NC(=O)CSc2ncc(-c3ccccc3)[nH]2)s1	-10%	32%	-1	24%[12.7 µM]	.	-23%
SMILES	JMJD2A Tudor	HP1b binding inh	PI5P4K alpha inh	G9a inh	L3MBTL1 block	BAZ2B block
CCOC(=O)C1CCN(Cc2ccc(C(=O)OC)cc2)CC1	5.6µM*	-26%	.	?	.	50µM*
CCOC(=O)/C(C#N)=C1\C(=O)N(Cc2ccccc2)c2ccccc21	20µM*	14µM*	-14	.	-10%	35µM*
CN/C=C1\C(=O)C(C)(C)Oc2ccc3ccc(=O)oc3c21	-30%	0%	7	1%[59 µM]	-12%	-10%
Cc1ccc(/C=N/NC(=O)CSc2nnc(-c3ccccc3)n2-c2ccc(Cl)cc2)o1	-34%	-11%	-9	45µM*	-15%	?
Cc1ccc(/C=C/C(=O)N2CCCC(C(N)=O)C2)o1 (centres undefined)	-2%	14%	-3	56µM*	-9%	15%
CCCCN(C(=O)C1CC(=O)N(c2ccc(C)cc2)C1)c1c(N)n(CCC)c(=O)[nH]c1=O (centres undefined)	-12%	25%	-1	45µM*	-16%	10%
CC1=C(C(=O)NCc2cccc(Br)c2)C2(CCCCC2)OC1=O	-8%	21%	.	-3%[59 µM]	.	7%
Clc1ccc(-c2nc3ncccn3c2Nc2ccc3c(c2)OCCO3)cc1	-3%	5%	.	-20%[59 µM]	2%	-36%
CCC(=O)Oc1cc(C(C)(C)C)cc2cc(-c3nc(-c4ccc(OC)cc4OC)no3)c(=O)oc12	-7%	45%	.	38%[59 µM]	.	5%
CN1C(=O)C(=O)/C(=C(/O)c2ccc(Br)cc2)C1c1ccc(F)cc1 (centres undefined)	-4%	37%	-2	71µM*	5%	-8%
CSc1nnc(NC(=O)c2nc(S(=O)(=O)Cc3cccc(C)c3)ncc2Cl)s1	?	22%[57 µM]	-25	4.5µM*	.	4%
Cn1cc(CN2CCc3c([nH]c4ccccc34)C2C2CCCCC2)cn1 (centres undefined)	-17%[57.1 µM]	8%	1	45µM*	-6%	45µM*
COc1ccc(Cl)cc1NC(=O)c1cc(C)nn1-c1ccccc1	5%	60%	.	2%[59 µM]	.	?
CCS(=O)(=O)C1=NN2C(=N)/C(=C\c3ccc(OS(=O)(=O)c4ccccc4)c(OC)c3)C(=O)N=C2S1	.	.	.	-5%[0.0925 µM]	.	56µM*
O=C(CSc1ccc(-c2ccccn2)nn1)NC1CCCCC1	3.5µM*	30%	1	31%	.	4µM*
CNc1ccc(/C=C/C(=O)c2ccc(C)cc2)cc1[N+](=O)[O-]	?	?	5	?	-25%	?
Cc1csc(NC(=O)C2CCCCC2C(=O)O)n1 (centres undefined)	7%	34%	1	8%[59 µM]	3%	2%
CC(C)(/C=N/O)/[N+]([O-])=C/c1ccco1	-11%	26%	2	-24%	-4%	0%
CC1=NN(c2ccccc2)C(=O)/C1=C\C=C1\N(C)c2ccccc2C1(C)C	56µM*	32µM*	-4	14µM*	?	10µM*
Cc1[nH]n(-c2ccccc2)c(=O)c1N=Nc1cccc(Cl)c1	?	?	0	.	-2%	22µM*
